# eLon inh = inhibits E. coli Lon protease. P0A9M0. purified E. coli Lon protease, fluorescence polarization. inhibition, % at 7.94 µM. actives 0.42% (n = 360,000); in the data active = inhibition above about 13%, passing the limit was not always enough;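 note: 0% = enzyme with probe and DMSO and 100% = no enzyme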
# Target sequence (P0A9M0 whole entry, looked up): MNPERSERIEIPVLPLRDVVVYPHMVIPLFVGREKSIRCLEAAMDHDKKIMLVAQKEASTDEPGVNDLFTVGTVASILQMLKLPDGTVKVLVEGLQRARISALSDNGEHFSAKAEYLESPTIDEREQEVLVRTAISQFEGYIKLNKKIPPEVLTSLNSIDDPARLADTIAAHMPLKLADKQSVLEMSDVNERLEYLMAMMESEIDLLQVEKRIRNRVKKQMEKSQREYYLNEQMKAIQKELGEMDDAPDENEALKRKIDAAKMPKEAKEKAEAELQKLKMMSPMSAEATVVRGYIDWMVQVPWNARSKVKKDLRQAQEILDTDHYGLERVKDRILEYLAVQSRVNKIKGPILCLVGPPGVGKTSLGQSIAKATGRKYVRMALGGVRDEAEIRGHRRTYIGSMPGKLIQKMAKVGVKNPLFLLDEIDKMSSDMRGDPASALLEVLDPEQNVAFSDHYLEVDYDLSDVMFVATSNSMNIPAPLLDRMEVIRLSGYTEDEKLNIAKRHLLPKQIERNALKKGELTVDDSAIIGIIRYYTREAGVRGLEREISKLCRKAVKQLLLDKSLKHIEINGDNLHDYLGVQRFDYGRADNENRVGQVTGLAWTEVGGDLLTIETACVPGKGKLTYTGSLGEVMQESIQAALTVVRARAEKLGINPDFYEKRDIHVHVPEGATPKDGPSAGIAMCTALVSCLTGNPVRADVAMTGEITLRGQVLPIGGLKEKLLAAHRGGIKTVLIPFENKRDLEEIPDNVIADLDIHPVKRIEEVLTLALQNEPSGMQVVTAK
# Cardiac RTF inh = cardiac RTF calcium desensitization; P19429+P45379; inhibition, % at 7.15 µM; IANBD-labeled cardiac RTF, Ca2+ fluorescence; AID 493244; actives 0.12% (n = 340,000);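 active = inhibition above the mean inhibition of all tested compounds plus 3 SD, cut at about 17% in these data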;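 note: assay run at fixed EC70 calcium of 1.6 mM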
# C-LANA FP = blocks KSHV LANA C-terminal domain binding to DNA | MBP-C-LANA/FAM-LBS DNA binding, fluorescence polarization | inhibition, % at 9 µM | actives 0.078% (n = 340,000) | AID 504423;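 active = highest replicate inhibition at or above 60% at 9 µM, even if other replicates fall short; inactive = all replicates below 60% inhibition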;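 note: 0% = neutral control wells and 100% = 4 µM acridine orange control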
# Keap1-Nrf2 PPI = Keap1-Nrf2 (human) interaction inhibition; Keap1 Kelch-Nrf2 peptide fluorescence polarization, 1536-well; actives 0.15% (n = 340,000); AID 504523; inhibition, % at 9.4 µM; Q14145; in the data active = inhibition above about 12%;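 note: human Keap1 Kelch domain with fluorescein labeled Nrf2 9mer peptide probe; 0% = neutral control wells and 100% = peptide positive control; higher means more block of Keap1 binding to Nrf2 peptide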
# RTF Ca sens act = increases calcium sensitivity of human cardiac regulated thin filaments. P19429+P45379. IANBD-labeled TnC RTF fluorescence at EC20 calcium; 0% EC20 calcium, 100% full calcium. activation, % at 7.2 µM. actives 0.24% (n = 340,000). AID 493008;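 active = activation above the mean over all tested compounds plus 3 SD, cut at about 30% in these data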;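 note: rise in fluorescence read as greater calcium sensitivity of cardiac thin filaments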
# Keap1 TSA = binds and thermally shifts human Keap1 Kelch domain. shares compounds with Keap1-Nrf2 PPI. actives 8% (n = 400). AID 651823. Keap1 Kelch thermal shift, delta Tm; active compounds read high. max delta Tm, degrees C; in the data active = max delta Tm above about 0.48 degrees C
# Dye-only ctr = dye artifact in Keap1 thermal shift counter-screen; delta Tm, degrees C (no concentration beside the values); Sypro Orange dye-only thermal melt, no protein, delta Tm; top dose 26 µM; AID 651858; 140 tested, under 10 active; shares compounds with Keap1-Nrf2 PPI;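 active = at highest dose tested, delta Tm positive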
# * marks the source's active call; other numbers are inactive results; / = no result given. The list is not random: actives were taken first. Their share in the collection is about 0.82%.
SMILES,eLon inh,Cardiac RTF inh,C-LANA FP,Keap1-Nrf2 PPI,RTF Ca sens act,Keap1 TSA,others
CN(C)c1ccc2cc(S(=O)(=O)O)cc(O)c2c1,3,-3,54,12*,7,1.3,
COc1cccc(/C=C/C(=O)OCC(=O)NC(=O)NC2CCCC2)c1,4,0,16,36*,-3,-0.15,Dye-only ctr=-28
O=C(NCc1ccc(Cl)cc1)c1cc(=O)[nH]c2ccccc12,0,-4,2,59*,-2,-0.15,
Cc1cccnc1C(NC(=O)C1CCN(Cc2ccc(Oc3ccccc3)cc2)CC1)c1ccccc1 (stereo unspecified),-16,/,/,/,/,/,
COc1ccc(S(=O)(=O)NC2CC2)cc1-n1cnnn1,-5,/,0,-1,/,/,
O=C(CCN1C(=O)/C(=C/c2ccco2)SC1=S)Nc1ccc(O)cc1C(=O)O,-13,-7,63*,13*,0,0.29,
Nc1ccn([C@@H]2O[C@H](C(=O)NCC(F)(F)F)[C@@H](O)[C@H]2O)c(=O)n1,-12,/,/,/,/,/,
Cn1nc(-c2ccccc2)c2nc3ccccc3nc21,-5,-9,33,54*,52*,-0.08,Dye-only ctr=-28
CC(=O)Nc1ccc(S(=O)(=O)Nc2nc3ccccc3nc2Nc2cccc(O)c2)cc1,5,3,1,-4,2,/,
COc1ccccc1-c1csc(C(C)(O)c2ccccc2)n1 (stereo unspecified),-3,/,/,/,/,/,
Cc1ccc(Cl)cc1-c1cc(C(=O)N2CCc3ccccc3C2)[nH]n1,14,/,/,/,/,/,
COc1ccc(-c2csc(C(C)(O)c3ccc(OC)cc3)n2)cc1 (stereo unspecified),-8,/,/,/,/,/,
OC(CCN1CCC2(CC1)OCCO2)C(F)(F)F (stereo unspecified),8,-7,8,19*,12,-0.12,
COC(=O)CN1C(=O)CSc2ccc(S(=O)(=O)N3CCC(C)CC3)cc21,-2,/,/,/,/,/,
COc1cccc(NC(=O)CN(C)CC(=O)NCc2ccco2)c1,5,3,81*,24*,-7,-0.07,Dye-only ctr=-22
Cc1ccc(C2=CC(c3cccs3)n3nnnc3N2)cc1 (stereo unspecified),3,-1,33,35*,5,-0.06,Dye-only ctr=-26
Cc1cc(Br)cn2c(Cc3ccccc3)c(C3CCCCC3)nc12,-9,/,/,/,/,/,
CSc1nsc2nc(=O)c(/C=C3\C=Nc4ccccc43)c(N)n12,-14,3,24,14*,2,0.74*,
CCN1CCN(S(=O)(=O)c2ccc(Cl)c(C(=O)NC3CCC(C)CC3)c2)CC1 (stereo unspecified),-2,-2,13,29*,-1,-0.09,Dye-only ctr=-25
CCOC(=O)c1cc(C#N)c(SCC(N)=O)[nH]c1=O,-9,-17,9,-8,13,/,
CC[C@@]1(O)C(=O)OCc2c1cc1n(c2=O)Cc2cc3c(N)cccc3nc2-1,0,-10,0,-5,-1,/,
COc1ccccc1CNC(=O)c1ccccc1NS(C)(=O)=O,-14,-15,-1,21*,-5,-0.13,
CC(C)c1ccc([C@@H]2O[C@H](C)CC3=C2C(=O)OC(C)(C)O3)cc1,3,/,/,/,/,/,
C[C@H](CO)N1C[C@H](C)[C@@H](CN(C)C(=O)Nc2ccccc2F)OCc2cnnn2CCCC1=O,-7,/,/,/,/,/,
CCCCCNCc1ccc(Cl)cc1,-8,-4,0,1,-1,/,
SMILES,eLon inh,Cardiac RTF inh,C-LANA FP,Keap1-Nrf2 PPI,RTF Ca sens act,Keap1 TSA,others
COc1ccc(C(=O)N/N=C(\C)c2ccc3c(c2)C2C=CCC2C(c2ccccc2)N3)cc1 (stereo unspecified),5,2,-1,-6,1,/,
COCCn1c(=S)[nH]c2cc(C(=O)NC3CCCC(C)C3C)ccc2c1=O (stereo unspecified),2,/,/,/,/,/,
COC(=O)c1ccccc1NC1=C/C(=N\S(=O)(=O)c2ccc(C(=O)O)cc2)c2ccccc2C1=O,-7,-12,10,14*,-3,1.4*,Dye-only ctr=8.1*
O=S(=O)(Nc1ccc(S(=O)(=O)Nc2ncccn2)cc1)c1ccc(Cl)cc1,3,-4,0,6,-7,/,
Cc1ccc(C(=O)N/C(=C\c2ccc(-c3ccccc3[N+](=O)[O-])o2)C(=O)NCCCN(C)C)cc1,18,-12,32,14*,11,0.02,
O=c1oc2ccccc2cc1-c1nc2c(s1)CCc1ccccc1-2,-18,-10,2,0,9,/,
Nc1c(Cl)ncnc1NCc1ccccc1,-8,-7,28,31*,0,0,
CCCCNC(=O)C1(C)CCN1Cc1cc(C)ccc1C (stereo unspecified),-23,/,/,/,/,/,
COc1cccc(NC(=O)C2CCN(S(=O)(=O)c3ccc4c(c3)CC(C)N4C(C)=O)CC2)c1 (stereo unspecified),-4,-7,-1,-2,6,/,
NC(=O)C1CCCN(C(=O)c2[nH]c(C(F)(F)F)nc2-c2ccccc2)C1 (stereo unspecified),-12,/,/,/,/,/,
CC(=O)N1CCN(S(=O)(=O)c2cccc(C(=O)NNC(=O)c3ccc(Br)cc3)c2)CC1,-3,-117,27,48*,44*,0,Dye-only ctr=-23
CCCc1cc(NC(=O)COC(=O)c2nccnc2N)n(-c2ccccc2)n1,-14,-3,26,57*,5,-0.08,
CCN(CC)c1ccc(C2Nc3cccc4cccc(c34)N2)cc1,-13,-4,25,26*,0,-0.02,
COc1cc(NS(=O)(=O)c2ccc(NC(=S)NC(=O)/C=C/c3ccco3)cc2)ncn1,-15,-8,34,17*,-7,0.83*,
CCc1nc2c(OCc3ccccc3C)cccn2c1N(C)C(=O)C1CC1,-8,/,/,/,/,/,
Cc1cc(C)c2c(SC(C)C)nc(N)nc2n1,-5,-61,14,23*,47*,-0.18,
CCCC(C(=O)NC1CCCCC1)N(Cc1ccco1)C(=O)CNS(=O)(=O)c1ccccc1 (stereo unspecified),1,-2,-2,0,-3,/,
O=C1CCCCC(=O)[C@H](OC(=O)c2ccccc2)C[C@H](c2ccccc2)O1,-11,/,/,/,/,/,
COc1ccc(C2N3CC4(C)CN2CC(C)(C3)C4O)cc1 (stereo unspecified),-4,4,2,20*,4,-0.16,
C=CCn1c(O)c(CN2CCOCC2)c(C)c(C#N)c1=O,-3,-15,16,14*,14,0.09,
O=C(NNc1ncnc2sccc12)c1ccc(Cl)cc1,8,/,16,27*,/,-0.05,
CCOc1ccc(OCCCC(=O)N(CC)CC(=O)Nc2c(F)cccc2F)cc1,-11,-12,23,36*,1,-0.15,Dye-only ctr=-27
